In PubChem BioAssay AID1159580 (chemical genetic matrix, 2015):
The whole screen tested about 5,500 compounds, of which about 2,000 (36%) were called active. Another 18% or so got no clear call; they are omitted. The list shows a part of the results. A number with no mark means an inactive call. No stated cut-off is given here; in the data, active means normalized growth mostly below about 0.91 (no sharp cut-off); inconclusive means no clear call, values can overlap the other calls; inactive means mostly above about 0.92.

Experiment: chemical genetic growth profiling, strain panel (AID 1159580);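 further: tested at 20 µM; growth read once vehicle control cultures reached saturation at 30 °C; 1 = growth at the plate median or of vehicle wells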
Settings: growth OD
[1] = S. cerevisiae deletion strains, locus YAL013W, strain DEP1, stronger effect = lower value
[2] = S. cerevisiae deletion strains, locus YBR229C, strain ROT2, stronger effect = lower value
[3] = S. cerevisiae deletion strains, locus YDL101C, strain DUN1, stronger effect = lower value
[4] = S. cerevisiae deletion strains, locus YDR150W, strain NUM1, stronger effect = lower value
[5] = S. cerevisiae deletion strains, locus YGR078C, strain PAC10, stronger effect = lower value
[6] = S. cerevisiae deletion strains, locus YHR030C, strain SLT2, stronger effect = lower value
[7] = S. cerevisiae deletion strains, locus YLR039C, strain RIC1, stronger effect = lower value
[8] = S. cerevisiae deletion strains, locus YLR262C, strain YPT6, stronger effect = lower value
[9] = S. cerevisiae deletion strains, locus YMR263W, strain SAP30, stronger effect = lower value
[10] = S. cerevisiae deletion strains, locus YNL153C, strain GIM3, stronger effect = lower value
[11] = S. cerevisiae deletion strains, locus YNL322C, strain KRE1, stronger effect = lower value
[12] = S. cerevisiae deletion strains, locus YPL055C, strain LGE1, stronger effect = lower value
[13] = S. cerevisiae deletion strains, locus YPL241C, strain CIN2, stronger effect = lower value
[14] = S. cerevisiae deletion strains, locus YMR307W, strain GAS1, stronger effect = lower value

`O=C(CSCc1cccc2ccccc12)NNC(=S)Nc1ccccc1Cl` gave a normalized growth [1] of 0.969, a normalized growth [2] of 0.991 and a normalized growth (S. cerevisiae deletion strains, locus YCL061C, strain MRC1, stronger effect = lower value) of 0.971. For the same molecule, the normalized growth [3] was 0.987, the normalized growth [4] was 0.933 and the normalized growth (S. cerevisiae deletion strains, locus YEL061C, strain CIN8, stronger effect = lower value) was 0.813 (active). For the same molecule, the normalized growth [5] was 0.984, the normalized growth [6] was 0.728 and the normalized growth (S. cerevisiae deletion strains, locus YHR087W, strain rtc3, stronger effect = lower value) was 1.02. For the same molecule, the normalized growth (S. cerevisiae deletion strains, locus YJR043C, strain POL32, stronger effect = lower value) was 0.986, the normalized growth (S. cerevisiae deletion strains, locus YJR075W, strain HOC1, stronger effect = lower value) was 0.984 and the normalized growth (S. cerevisiae deletion strains, locus YKL190W, strain CNB1, stronger effect = lower value) was 0.844 (active). For the same molecule, the normalized growth [7] was 0.588 (active), the normalized growth (S. cerevisiae deletion strains, locus YLR058C, strain SHM2 (second series), stronger effect = lower value) was 0.978 and the normalized growth (S. cerevisiae deletion strains, locus YLR085C, strain ARP6, stronger effect = lower value) was 0.679 (active). The normalized growth [8] was 0.623 (active), the normalized growth (S. cerevisiae deletion strains, locus YML094W, strain GIM5, stronger effect = lower value) was 0.857 (active) and the normalized growth (S. cerevisiae deletion strains, locus YMR219W, strain ESC1, stronger effect = lower value) was 0.988. For the same molecule, the normalized growth [9] was 0.955, the normalized growth [10] was 0.958 and the normalized growth (S. cerevisiae deletion strains, locus YNL298W, strain CLA4 (second series), stronger effect = lower value) was 0.564 (active). The normalized growth [11] was 0.996, the normalized growth (S. cerevisiae deletion strains, locus YNR030W, strain Alg12, stronger effect = lower value) was 0.63 (active) and the normalized growth (S. cerevisiae deletion strains, locus YOL006C, strain TOP1, stronger effect = lower value) was 0.365 (active). For the same molecule, the normalized growth [12] was 0.903, the normalized growth [13] was 0.648 (active) and the normalized growth (S. cerevisiae deletion strains, locus YPR135W, strain CTF4, stronger effect = lower value) was 0.793. For the same molecule, the normalized growth (S. cerevisiae strains, strain wild type, stronger effect = lower value) was 0.765 (active).
For `CC(C)(C)C1(O)CCN2CC3c4ccccc4CCc4cccc(c43)C2C1` (centres undefined), the normalized growth [1] was 1.02, the normalized growth (S. cerevisiae deletion strains, locus YAL040C, strain CLN3, stronger effect = lower value) was 0.975 and the normalized growth (S. cerevisiae deletion strains, locus YCL061C, strain MRC1 (second series), stronger effect = lower value) was 0.986. It also gave a normalized growth [4] of 1, a normalized growth (S. cerevisiae deletion strains, locus YDR363W, strain ESC2, stronger effect = lower value) of 1.04 and a normalized growth (S. cerevisiae deletion strains, locus YER002W, strain NOP16, stronger effect = lower value) of 0.993. It also gave a normalized growth [9] of 1.01, a normalized growth [14] of 1.02 and a normalized growth [10] of 0.983. For the same molecule, the normalized growth (S. cerevisiae deletion strains, locus YNL175C, strain NOP13, stronger effect = lower value) was 0.996, the normalized growth (S. cerevisiae deletion strains, locus YNL197C, strain WHI3, stronger effect = lower value) was 0.972 and the normalized growth (S. cerevisiae deletion strains, locus YNL224C, strain SQS1, stronger effect = lower value) was 0.997. The normalized growth [11] was 1.01, the normalized growth (S. cerevisiae deletion strains, locus YOR083W, strain WHI5 (second series), stronger effect = lower value) was 1.01 and the normalized growth [12] was 1.02. It also gave a normalized growth [13] of 0.999.
Molecule `CC1(C)OC(=O)C=CC2(C)C1CC(O)C1(C)C2CCC2(C)C(c3ccoc3)OC(=O)C3OC321` (centres undefined) has a normalized growth [1] of 1.02, a normalized growth (S. cerevisiae deletion strains, locus YBR021W, strain FUR4, stronger effect = lower value) of 0.971 and a normalized growth [2] of 1.01. The normalized growth (S. cerevisiae deletion strains, locus YCL029C, strain bik1, stronger effect = lower value) was 1.02, the normalized growth (S. cerevisiae deletion strains, locus YDL035C, strain GPR1, stronger effect = lower value) was 1.01 and the normalized growth (S. cerevisiae deletion strains, locus YDL074C, strain BRE1, stronger effect = lower value) was 1.02. It also gave a normalized growth [3] of 1.01, a normalized growth (S. cerevisiae deletion strains, locus YDL134C, strain PPH21, stronger effect = lower value) of 1.01 and a normalized growth (S. cerevisiae deletion strains, locus YDL185W, strain tfp1, stronger effect = lower value) of 1.02. It also gave a normalized growth (S. cerevisiae deletion strains, locus YDL192W, strain arf1, stronger effect = lower value) of 1.01, a normalized growth (S. cerevisiae deletion strains, locus YDR101C, strain arx1, stronger effect = lower value) of 0.998 and a normalized growth (S. cerevisiae deletion strains, locus YDR162C, strain NBP2, stronger effect = lower value) of 1.04. It also gave a normalized growth (S. cerevisiae deletion strains, locus YDR318W, strain mcm21, stronger effect = lower value) of 1.01, a normalized growth (S. cerevisiae deletion strains, locus YDR388W, stronger effect = lower value) of 1.02 and a normalized growth (S. cerevisiae deletion strains, locus YDR502C, strain sam2, stronger effect = lower value) of 1.04. The normalized growth (S. cerevisiae deletion strains, locus YER110C, stronger effect = lower value) was 1.02, the normalized growth (S. cerevisiae deletion strains, locus YER155C, strain BEM2, stronger effect = lower value) was 0.996 and the normalized growth (S. cerevisiae deletion strains, locus YER167W, strain BCK2, stronger effect = lower value) was 0.997. For the same molecule, the normalized growth (S. cerevisiae deletion strains, locus YGL078C, strain dbp3, stronger effect = lower value) was 1.01, the normalized growth (S. cerevisiae deletion strains, locus YGL086W, strain mad1, stronger effect = lower value) was 1.01 and the normalized growth (S. cerevisiae deletion strains, locus YGL248W, strain PDE1, stronger effect = lower value) was 1.01. It also gave a normalized growth [5] of 1, a normalized growth (S. cerevisiae deletion strains, locus YGR135W, strain pre9, stronger effect = lower value) of 1.04 and a normalized growth (S. cerevisiae deletion strains, locus YGR252W, strain gcn5, stronger effect = lower value) of 0.965. For the same molecule, the normalized growth [6] was 1.01, the normalized growth (S. cerevisiae deletion strains, locus YHR079C, strain IRE1 (second series), stronger effect = lower value) was 1.01 and the normalized growth (S. cerevisiae deletion strains, locus YHR094C, strain hxt1, stronger effect = lower value) was 1.02. It also gave a normalized growth (S. cerevisiae deletion strains, locus YHR129C, strain ARP1, stronger effect = lower value) of 1, a normalized growth (S. cerevisiae deletion strains, locus YHR200W, strain rpn10, stronger effect = lower value) of 1.01 and a normalized growth (S. cerevisiae deletion strains, locus YIL066C, strain RNR3, stronger effect = lower value) of 1.01. It also gave a normalized growth (S. cerevisiae deletion strains, locus YIL073C, strain SPO22, stronger effect = lower value) of 1.03, a normalized growth (S. cerevisiae deletion strains, locus YIL125W, strain kgd1, stronger effect = lower value) of 1.02 and a normalized growth (S. cerevisiae deletion strains, locus YIR030C, strain dcg1, stronger effect = lower value) of 1.01. For the same molecule, the normalized growth (S. cerevisiae deletion strains, locus YJL095W, strain BCK1, stronger effect = lower value) was 1.03, the normalized growth (S. cerevisiae deletion strains, locus YJL134W, strain LCB3, stronger effect = lower value) was 1.01 and the normalized growth (S. cerevisiae deletion strains, locus YJL168C, strain set2, stronger effect = lower value) was 1.01. It also gave a normalized growth (S. cerevisiae deletion strains, locus YJL187C, strain SWE1 (second series), stronger effect = lower value) of 1.01, a normalized growth (S. cerevisiae deletion strains, locus YKL009W, strain mrt4, stronger effect = lower value) of 1.01 and a normalized growth (S. cerevisiae deletion strains, locus YKL068W, stronger effect = lower value) of 1.02. For the same molecule, the normalized growth (S. cerevisiae deletion strains, locus YKL085W, strain MDH1 (second series), stronger effect = lower value) was 1, the normalized growth (S. cerevisiae deletion strains, locus YKL085W, strain MDH1, stronger effect = lower value) was 1 and the normalized growth (S. cerevisiae deletion strains, locus YKR001C, strain vps1, stronger effect = lower value) was 1.04. The normalized growth [7] was 1.05, the normalized growth (S. cerevisiae deletion strains, locus YLR058C, strain SHM2, stronger effect = lower value) was 1.01 and the normalized growth (S. cerevisiae deletion strains, locus YLR102C, strain apc9, stronger effect = lower value) was 1.01. For the same molecule, the normalized growth [8] was 1.09, the normalized growth (S. cerevisiae deletion strains, locus YLR268W, strain sec22, stronger effect = lower value) was 1.02 and the normalized growth (S. cerevisiae deletion strains, locus YLR330W, strain CHS5, stronger effect = lower value) was 1.01. The normalized growth (S. cerevisiae deletion strains, locus YLR342W, strain FKS1 (second series), stronger effect = lower value) was 0.995, the normalized growth (S. cerevisiae deletion strains, locus YLR371W, strain rom2, stronger effect = lower value) was 0.997 and the normalized growth (S. cerevisiae deletion strains, locus YLR418C, strain cdc73, stronger effect = lower value) was 1.05. For the same molecule, the normalized growth (S. cerevisiae deletion strains, locus YML016C, strain PPZ1, stronger effect = lower value) was 1.01, the normalized growth (S. cerevisiae deletion strains, locus YML032C, strain rad52, stronger effect = lower value) was 1.02 and the normalized growth (S. cerevisiae deletion strains, locus YML124C, strain tub3, stronger effect = lower value) was 1.01. For the same molecule, the normalized growth (S. cerevisiae deletion strains, locus YMR078C, strain ctf18, stronger effect = lower value) was 1, the normalized growth (S. cerevisiae deletion strains, locus YMR223W, strain ubp8, stronger effect = lower value) was 1.01 and the normalized growth [9] was 1.01. The normalized growth [14] was 1.06, the normalized growth (S. cerevisiae deletion strains, locus YNL067W, strain RPL9B, stronger effect = lower value) was 1.02 and the normalized growth [10] was 1.01. The normalized growth (S. cerevisiae deletion strains, locus YNL233W, strain BNI4, stronger effect = lower value) was 1.01, the normalized growth (S. cerevisiae deletion strains, locus YNL250W, strain rad50, stronger effect = lower value) was 1.01 and the normalized growth (S. cerevisiae deletion strains, locus YNL271C, strain bni1, stronger effect = lower value) was 1.01. The normalized growth (S. cerevisiae deletion strains, locus YNL298W, strain CLA4, stronger effect = lower value) was 1.04, the normalized growth (S. cerevisiae deletion strains, locus YNL307C, strain MCK1, stronger effect = lower value) was 1.02 and the normalized growth [11] was 1. The normalized growth (S. cerevisiae deletion strains, locus YNR052C, strain pop2, stronger effect = lower value) was 1.02, the normalized growth (S. cerevisiae deletion strains, locus YOL012C, strain htz1) was 0.873 and the normalized growth (S. cerevisiae deletion strains, locus YOL147C, strain pex11, stronger effect = lower value) was 1.01. It also gave a normalized growth (S. cerevisiae deletion strains, locus YOR061W, strain CKA2, stronger effect = lower value) of 1.01, a normalized growth (S. cerevisiae deletion strains, locus YOR069W, strain VPS5, stronger effect = lower value) of 1.01 and a normalized growth (S. cerevisiae deletion strains, locus YOR136W, strain idh2, stronger effect = lower value) of 1.02. The normalized growth (S. cerevisiae deletion strains, locus YOR144C, strain elg1, stronger effect = lower value) was 1.01, the normalized growth (S. cerevisiae deletion strains, locus YOR184W, strain ser1, stronger effect = lower value) was 0.995 and the normalized growth (S. cerevisiae deletion strains, locus YOR316C, strain cot1, stronger effect = lower value) was 1.02. The normalized growth [13] was 1.01, the normalized growth (S. cerevisiae deletion strains, locus YPR119W, strain clb2, stronger effect = lower value) was 1 and the normalized growth (S. cerevisiae deletion strains, locus YPR141C, strain kar3, stronger effect = lower value) was 1.01. For the same molecule, the normalized growth (S. cerevisiae deletion strains, locus YPR167C, strain met16, stronger effect = lower value) was 1 and the normalized growth (S. cerevisiae deletion strains, strain wtn01, stronger effect = lower value) was 1.01.
